Screen size: about 1,300 compounds; about 380 (29%) were called active. About 37% were inconclusive and are not listed. The call rests on the fitted dose curve; in most records, active means well fitted inhibition curve with a large enough effect; inconclusive means small, poorly fitted or top-dose-only effect; inactive means flat fitted curve, though single readings scatter. This is one part of the list.
What follows are compounds tested against Thyrotropin receptor (Homo sapiens) (UniProt P16473) (assay: qHTS for antagonists of the Thyroid Stimulation Hormone Receptor: Hit Validation in Primary Screen). Settings: TSHR-expressing cells, cAMP antagonist mode; series mostly up to 58 µM; activity change, negative = inhibition: at the top concentration.
Chain of Thyrotropin receptor (Homo sapiens) (P16473 whole entry, looked up): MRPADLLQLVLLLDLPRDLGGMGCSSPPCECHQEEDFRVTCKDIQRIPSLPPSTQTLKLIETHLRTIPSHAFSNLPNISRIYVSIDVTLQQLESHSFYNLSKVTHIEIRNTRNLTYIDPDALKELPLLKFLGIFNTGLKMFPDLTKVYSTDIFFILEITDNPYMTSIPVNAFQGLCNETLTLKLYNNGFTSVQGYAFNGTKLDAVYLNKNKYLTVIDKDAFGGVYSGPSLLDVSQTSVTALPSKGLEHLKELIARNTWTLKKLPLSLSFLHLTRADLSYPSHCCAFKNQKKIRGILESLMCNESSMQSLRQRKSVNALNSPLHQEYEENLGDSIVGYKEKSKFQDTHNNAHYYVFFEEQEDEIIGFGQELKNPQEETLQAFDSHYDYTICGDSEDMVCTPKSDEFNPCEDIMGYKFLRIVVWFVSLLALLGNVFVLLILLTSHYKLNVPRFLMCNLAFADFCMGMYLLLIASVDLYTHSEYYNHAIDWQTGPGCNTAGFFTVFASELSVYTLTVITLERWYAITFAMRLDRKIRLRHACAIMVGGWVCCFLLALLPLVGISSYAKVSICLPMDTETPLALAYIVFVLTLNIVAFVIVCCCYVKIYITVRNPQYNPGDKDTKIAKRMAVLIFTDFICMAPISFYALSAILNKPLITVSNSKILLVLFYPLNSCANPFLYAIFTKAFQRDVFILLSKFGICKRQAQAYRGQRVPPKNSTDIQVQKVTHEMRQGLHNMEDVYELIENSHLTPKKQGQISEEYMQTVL
Description: The thyroid-stimulating hormone receptor (TSHR) is a member of the 7 trans-membrane-spanning receptor (7TMR) family of cell surface receptors. TSHR-mediated hyperthyroidism is important in thyroid pathology. The development of small molecule antagonists of TSHR may lead to therapeutic approaches for TSHR-mediated hyperthyroidism caused by constitutively activating mutations or stimulating auto-antibodies associated with Graves' disease. Graves' disease is the leading cause of hyperthyroidism and is caused by autoantibodies that stimulate TSHR (TsAbs) causing thyroid growth and unregulated overproduction of thyroid hormones and existing treatments have liabilities (agranulocytosis). In addition, TSHRs are known to be expressed in multiple extrathyroidal tissues including bone, brain, kidney, testis, fat and cells of the immune system but the role of the TSHR in these tissues is not clear. Therefore, TSHR antagonists/inverse agonists could be used as probes of extrathyroidal TSHR function. Finally, TSHR inverse agonists, which are a subclass of antagonists that inhibit agonist-independent (or basal or constitutive) TSHR signaling, could be used to inhibit TSH-independent signaling in patients with recurrent or metastatic thyroid cancer who are receiving thyroid hormone to suppress TSH.
In collaboration between scientist from the NCGC and the NIDDK, a miniaturized HTRF high-throughput screen was developed. It's a cell based assay, where an anti cAMP antibody contains a fluorescent cryptate tag (excitation 337 nm; emission 620 nm) and the acceptor is cAMP-d2 (excitation 620 nm; emission 665 nm). When antibody and cAMP-d2 interact and are excited by a 337 nm light, a FRET occurs resulting in emission at 665 nm. The assay is competition between cAMP-d2 and cAMP (from the cell lysate). The homogeneous protocol allows for one step dispense after stimulation that is automation friendly. This is a hit validation assay using the primary screen format.
NIH Chemical Genomics Center [NCGC]
NIH Molecular Libraries Probe Centers Network [MLPCN]
Assay Provider: Marvin Gershengorn, NIDDK
1. 3ul of 200 TSHR freshly harvested cells/well are dispensed into a 1536 TC-treated white solid bottom plate.
2. Through pintool addition, 23nl of compounds and control in 100% DMSO are added to the plate.
3. Then 1ul of EC80 TSH (4nM final) is added to the plate.
4. Assay is incubated at 37 deg C for 2 hours.
5. 2ul of cAMP antibody diluted 1:20 in lysis buffer is added.
6. Immediately following, 2ul of d2 diluted 1:20 in HBSS is added seperately.
7. The assay is incubated for 30 minutes at ambient room temperature.
8. The result is obtained by using a ViewLux read-out with HTRF settings.
In the case of COC(=O)C1=C(c2ccc(-c3ccccc3)c(F)c2)C[C@@H]2CC[C@H]1N2C(=O)NC(C)C, the Potency is reported as 23.9 µM (active). CCN(CC)S(=O)(=O)c1ccc(NN=C(C#N)C#N)cc1 was tested, and the Potency was 6.01 µM (active). COC(=O)C1=C(c2ccc(-c3ccccc3)c(F)c2)C[C@@H]2CC[C@H]1N2C(=O)NCc1ccco1 was tested, and the Potency was 21.3 µM (active). N#CC(C#N)=NNc1ccc([N+](=O)[O-])cc1 was tested, and the Potency was 2.69 µM (active). For Oc1ccc(Cl)cc1Cc1cc(Cl)ccc1O, the Potency was 30.1 µM (active). COC(=O)C1=C(c2ccc(OC(F)(F)F)cc2)C[C@@H]2CC[C@H]1N2C(=O)N1CCC(C)CC1 was tested, and the Potency was 30.1 µM (active). With CNc1cc(Cl)c2nonc2c1[N+](=O)[O-] the Potency was 4.78 µM (active). In the case of N#CC(C#N)=NNc1ccc(-n2ccc(C(F)(F)F)n2)cc1, the Potency is reported as 2.39 µM (active). COc1cc(N2C(=O)CC(=O)NC2=O)cc(OC)c1OC was tested, and the “activity change, negative = inhibition” value was -3% (inactive). For COC(=O)C1=C(c2ccc(-c3ccccc3)c(F)c2)C[C@@H]2CC[C@H]1N2C(=O)NCC1CC1, the Potency was 23.9 µM (active). For O=C(Nc1ccc2ccccc2c1)c1nn(C23CC4CC(CC(C4)C2)C3)cc1Br, the “activity change, negative = inhibition” value was -7.52% (inactive). In the case of O=C(Nc1ccc(Oc2ccc(Cl)cc2)c(Cl)c1)c1cc(I)cc(I)c1O, the Potency is reported as 1.51 µM (active). O=C(C1CCN(c2nc3ccc(Br)cc3s2)CC1)N1CCC2(CC1)OCCO2 was tested, and the Potency was 30.1 µM (active). Cc1nc2ccccc2c(=O)n1-c1cccc(C(F)(F)F)c1 was tested, and the “activity change, negative = inhibition” value was -3.92% (inactive). CC12CCC3C(CC=C4CC5(CCC43C)OCCO5)C1CCC2=O (centres undefined) was tested, and the “activity change, negative = inhibition” value was -6.34% (inactive). With Cc1ccc(-n2c(C)nc3ccccc3c2=O)c(C)c1 the “activity change, negative = inhibition” value was -2.85% (inactive). With COC(=O)C1=C(c2ccc(-c3ccccc3)c(F)c2)C[C@@H]2CC[C@H]1N2C(=O)NCCCOC(C)C the Potency was 23.9 µM (active). In the case of Nc1ccc(C2(c3ccc(N)cc3)c3ccccc3-c3ccccc32)cc1, the Potency is reported as 6.01 µM (active). In the case of COC(=O)C1=C(c2ccc(-c3ccccc3)c(F)c2)C[C@@H]2CC[C@H]1N2C(=O)NCCc1ccccc1, the Potency is reported as 6.01 µM (active). For CNc1ccc2oc(C[C@H]3O[C@@]4(CC[C@H]3C)O[C@H]([C@H](C)C(=O)c3ccc[nH]3)[C@H](C)C[C@H]4C)nc2c1C(=O)O, the “activity change, negative = inhibition” value was -120% (inactive). Cc1ccccc1-c1nc(CS(=O)CC(=O)N2CCC3(CC2)OCCO3)c(C)o1 (centres undefined) was tested, and the “activity change, negative = inhibition” value was -7.84% (inactive). In the case of COC(=O)C1=C(c2ccc(-c3ccccc3)c(F)c2)C[C@@H]2CC[C@H]1N2C(=O)NCCOc1ccccc1, the Potency is reported as 5.36 µM (active). COc1cc(C(C)=O)ccc1OC(=O)N(C)c1ccccc1 was tested, and the “activity change, negative = inhibition” value was -4.44% (inactive). In the case of COC(=O)C1=C(c2ccc(OCc3ccccc3)cc2)C[C@@H]2CC[C@H]1N2C(=O)NCc1cccc(OC)c1, the “activity change, negative = inhibition” value is reported as -13.2% (inactive).

— PubChem BioAssay AID602292 (National Center for Advancing Translational Sciences (NCATS), 2012)
Further: nearly all actives have a fitted effect of over 80% in size.
On the % scale 0 is the no-effect control and ±100 the full control effect; potency means the concentration at half of the fitted maximal effect.
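Wherever activity change, negative = inhibition is given: cells stimulated with TSH at EC80 of 4 nM during compound exposure; cAMP by competitive HTRF where cellular cAMP lowers the 665 nm FRET signal.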
